Several values for one entry are separate records, joined by “and”; a condition that tells them apart may be missing. Identical values can stand only once. Out of some 360,000 compounds screened, about 25,000 (6.9%) were called active. Not shown: some 9% with an inconclusive outcome. Shown is part of a subset that was picked to be rich in actives. Unmarked numbers belong to inactive results. Calls follow the shape of the dose curve; as a rule, active = well fitted inhibition curve with a large enough effect; inconclusive = small, poorly fitted or top-dose-only effect; inactive = flat fitted curve, though single readings scatter.
These compounds were tested against Luciferin 4-monooxygenase (Photinus pyralis) (UniProt P08659) (assay: qHTS profiling assay for firefly luciferase inhibitor/activator using purifed enzyme and Km concentrations of substrates (counterscreen for miR-21 project)). Settings: purified FLuc, luminescence inhibition; series mostly up to 57.5 µM; activity change, negative = inhibition: at the top concentration.
Luciferin 4-monooxygenase (Photinus pyralis), sequence (P08659 whole entry, looked up): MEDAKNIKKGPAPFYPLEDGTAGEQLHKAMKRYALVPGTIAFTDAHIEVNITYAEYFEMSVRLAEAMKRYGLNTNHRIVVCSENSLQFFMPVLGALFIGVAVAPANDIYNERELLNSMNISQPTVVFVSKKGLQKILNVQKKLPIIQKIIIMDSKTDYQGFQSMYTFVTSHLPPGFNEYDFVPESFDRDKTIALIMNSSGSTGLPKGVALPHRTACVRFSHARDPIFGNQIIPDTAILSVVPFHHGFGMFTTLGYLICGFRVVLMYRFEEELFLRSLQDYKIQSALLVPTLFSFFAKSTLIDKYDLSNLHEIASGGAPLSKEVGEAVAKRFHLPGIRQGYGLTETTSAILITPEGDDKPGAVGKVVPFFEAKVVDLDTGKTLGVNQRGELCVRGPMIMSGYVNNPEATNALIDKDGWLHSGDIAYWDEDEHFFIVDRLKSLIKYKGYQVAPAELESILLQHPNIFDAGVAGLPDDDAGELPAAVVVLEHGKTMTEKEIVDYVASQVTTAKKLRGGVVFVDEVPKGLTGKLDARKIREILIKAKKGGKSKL
Outline: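 Biochemical qHTS of compounds, final roughly 60 µM downward over six points, against 10 nM purified firefly luciferase using Km concentrations of substrates (10 uM D-luciferin, 10 uM ATP) in Tris acetate pH 7.5 buffer; luminescence output.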
For CCOCCn1ccc2c(OCC(=O)NCc3ccc(C)cc3)cccc2c1=O, the “activity change, negative = inhibition” value was -7.32%. For COc1ccccc1NC(=O)C1=C(C)Nc2nc(SCC(=O)c3ccc(C)cc3)nn2C1c1ccccc1C (configuration not stated), the “activity change, negative = inhibition” value was 5.07%. In the case of C/C(CC(=O)Nc1ccc(N(C)C)cc1)=N\NC(=O)c1ccccc1F, the “activity change, negative = inhibition” value is reported as -0.398%. CCOC(=O)c1ccc(NC(=O)c2ncn(-c3ccccc3)n2)cc1 was tested, and the “activity change, negative = inhibition” value was -1.44%. COc1ccccc1CNC(=O)c1ccc(NC(=O)N2CC(C)Sc3ccccc32)cc1 (configuration not stated) was tested, and the “activity change, negative = inhibition” value was -13.1%. O=C(NC(Cc1ccccc1)C(=O)N1CCCC(C(F)(F)F)C1)c1ccccc1 (configuration not stated) was tested, and the “activity change, negative = inhibition” value was -0.559%. In the case of Cc1cc(C(F)(F)F)nc(SCC(=O)Nc2nccs2)n1, the Potency is reported as “inactive”. O=C(CSc1nc(Nc2ccc(F)c(F)c2)c2ccccc2n1)c1ccc(Cl)cc1 was tested, and the “activity change, negative = inhibition” value was -3.03%. In the case of Cc1sc2ncnc(N3CCC(C(=O)Nc4nc5ccc(Cl)cc5s4)CC3)c2c1C, the Potency is reported as 15.1 µM (active). In the case of CCNS(=O)(=O)c1cc(-c2nnc(Nc3cccc(C(F)(F)F)c3)c3ccccc23)ccc1C, the “activity change, negative = inhibition” value is reported as 3.64%. For CCOc1ccc(NC(=O)C2CCCN(C(=O)Nc3ccccc3)C2)cc1 (configuration not stated), the “activity change, negative = inhibition” value was -2.4%. With O=C(Nn1cnc2ccccc2c1=O)c1ccc([N+](=O)[O-])cc1Cl the “activity change, negative = inhibition” value was -16.3%. COC(=O)c1ccccc1NS(=O)(=O)c1ccc2[nH]c(=O)[nH]c2c1 was tested, and the “activity change, negative = inhibition” value was -2.28%. For COc1ccc(-n2nc3c(c2NC(=O)c2ccc(N4C(=O)CCC4=O)cc2)CSC3)cc1, the “activity change, negative = inhibition” value was 3.03%. In the case of O=c1c(NCc2cccs2)nccn1-c1ccccc1, the “activity change, negative = inhibition” value is reported as -13.3%. C=CCn1c(SCc2c(C)noc2C)nc2sc3c(c2c1=O)CCC(C)C3 (configuration not stated) was tested, and the “activity change, negative = inhibition” value was 5.75%. With CCOc1ccccc1NC(=O)Cn1c2ncccc2c(=O)n1-c1ccc(C)c(C)c1 the “activity change, negative = inhibition” value was -0.586%. With CCCC(=O)Nc1ccc2oc(-c3ccc(O)c(Br)c3)nc2c1 the Potency was 2.39 µM (active). With O=C(NCCc1ccc(C(F)(F)F)cc1)c1ccc2c(c1)OCO2 the “activity change, negative = inhibition” value was 3.23%. CSc1cccc(NC(=O)CN2C(=O)CCc3cc(S(=O)(=O)N4CCCCC4)ccc32)c1 was tested, and the “activity change, negative = inhibition” value was -5.44%. For Cc1cc(C)cc(Nc2ncnc3onc(-c4ccc(F)cc4)c23)c1, the “activity change, negative = inhibition” value was 0.145%. In the case of Cc1cc(C)c(NC(=O)CSc2nc3nccnc3c(=O)n2CCc2c[nH]c3ccccc23)c(C)c1, the “activity change, negative = inhibition” value is reported as 1.53%. In the case of O=C(C1Cc2ccccc2CN1C(=O)c1ccco1)N1CCN(c2ccccc2)CC1 (configuration not stated), the “activity change, negative = inhibition” value is reported as 7.36%. Cc1cccc(C(=O)NCCc2nc3ccccc3n2Cc2ccccc2Cl)c1 was tested, and the “activity change, negative = inhibition” value was -4.32%. S=C(NCCc1ccccc1)NCc1ccccc1Cl was tested, and the “activity change, negative = inhibition” value was -5.36%. In the case of Cc1csc(NC(=O)Nc2ccccc2[N+](=O)[O-])n1, the Potency is reported as 4.78 µM (active). For Cc1ccc(S(=O)(=O)N2CCCCC2)cc1NC(=O)[C@@H]1CCCN1C(=O)c1cccs1, the “activity change, negative = inhibition” value was 0.451%. In the case of CCn1c(=O)c(=O)n(CC)c2cc(N3CCCCC3)c(NC(=O)c3ccc(Cl)cc3)cc21, the “activity change, negative = inhibition” value is reported as 2.47%. In the case of Cc1ccc(C(=O)NNC(=O)c2cc3cc4ccccc4nc3s2)cc1, the “activity change, negative = inhibition” value is reported as 2.41%. COc1cc(NC(=O)c2nc3ccccc3nc2C)cc(OC)c1OC was tested, and the “activity change, negative = inhibition” value was -14%. For Cc1ccc(-n2cc3ccc([N+](=O)[O-])cc3n2)cc1, the Potency was 0.953 µM (active). For Cc1c(NC(=O)c2cccnc2)c(=O)n(-c2ccccc2)n1C, the “activity change, negative = inhibition” value was 0.783%. With Cc1cccc(CSc2ccc(-c3cccs3)nn2)c1 the Potency was 12 µM (active) and 8.49 µM (active). In the case of COc1ccc(NC(=O)C2CCCN(S(=O)(=O)c3c(C)[nH]c(=O)[nH]c3=O)C2)c(OC)c1 (configuration not stated), the “activity change, negative = inhibition” value is reported as 0.23%. COc1c(O)cc2oc(-c3ccc(O)c(O)c3)cc(=O)c2c1O was tested, and the Potency was 19 µM (active). In the case of Cc1ccc(Nc2nc(C)cc(C)c2C(N)=O)cc1, the “activity change, negative = inhibition” value is reported as -1.84%. With O=C(CCN1C(=O)c2ccccc2C1=O)NCCCn1ccnc1 the “activity change, negative = inhibition” value was 0.843%. In the case of COc1cc(Cl)c(NC(=O)C(NS(=O)(=O)c2cccs2)C(C)C)c(OC)c1 (configuration not stated), the “activity change, negative = inhibition” value is reported as -2.46%. In the case of CC(OC(=O)/C=C/c1ccccc1)C(=O)Nc1ccc(C(N)=O)cc1 (configuration not stated), the “activity change, negative = inhibition” value is reported as 0.893%. With COc1ccc(CN(C)C(=O)CC(c2ccccc2)c2ccccc2)cc1 the “activity change, negative = inhibition” value was 0.703%. In the case of O=C(Nc1cccc(C(=O)NC2CC2)c1)c1ccc(F)c(S(=O)(=O)N2CCOCC2)c1, the “activity change, negative = inhibition” value is reported as 1.1%. In the case of O=C(CSc1ncn[nH]1)Nc1nc(-c2cccc([N+](=O)[O-])c2)cs1, the “activity change, negative = inhibition” value is reported as -12.7%. With CC1CCN(c2nc3ccc(C(=O)N4CCN(c5ccccc5)CC4)cc3s2)CC1 the Potency was 23.9 µM (active). Cc1ccccc1OC/C(O)=C(\C#N)c1nc2ccccc2[nH]1 was tested, and the “activity change, negative = inhibition” value was 0.866%. O=C(Nc1cccc2ncccc12)c1ccc(-c2ccc(Cl)cc2Cl)o1 was tested, and the Potency was 12 µM (active). In the case of CCOc1c(CNCc2ccc(C(=O)O)cc2)cccc1OC, the “activity change, negative = inhibition” value is reported as -0.885%. In the case of O=C(c1cccs1)N1CCN(C(=O)N2CCOCC2)CC1, the “activity change, negative = inhibition” value is reported as 3.01%. COc1ccc(NC(=O)N2CCCC2C(=O)NCc2ccccc2Cl)cc1 (configuration not stated) was tested, and the “activity change, negative = inhibition” value was -4.96%. For COC(=O)c1sccc1S(=O)(=O)N(CC(=O)Nc1ccc(C)c(F)c1)c1ccc(C)c(C)c1, the “activity change, negative = inhibition” value was -5.87%. With O=S(=O)(c1ccccc1)c1nc(-c2ccc(Cl)cc2Cl)oc1N1CCCCC1 the “activity change, negative = inhibition” value was -0.863%. With COc1ccc(SCc2cc(=O)c3ccc(C)c(C)c3[nH]2)cc1 the “activity change, negative = inhibition” value was -9.1%. Cc1ccc(-c2csc(-c3c[nH]c4ccccc34)n2)cc1 was tested, and the Potency was 12 µM (active).

Reference: PubChem BioAssay AID588342 (National Center for Advancing Translational Sciences (NCATS), 2011)
Also: nearly all actives have a fitted effect of over 55% in size.
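For activity change, negative = inhibition in this document: plate controls were vehicle for no effect and reference inhibitor for full effect.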
Potency is read from the fitted curve at half-maximal effect.
